PKA-R1A activ – activators of PKA-R1A holoenzyme, primary screen, biochemical, fluorescence polarization, Cy5-IP20, bovine R1A, mouse PKAc. 0.083% of 340,000 active. PKA-R1A dissociation; scaled: DMSO 0%, 113 µM cGMP 100%. AID 504707, 2011. cAMP-dependent protein kinase type I-alpha regulatory subunit (Bos taurus) + …. activation, % at 11.4 µM;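 active means percent activation above the mean of all tested compounds plus 3 SD, cut at about 19% in these data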;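 further: higher means more PKAc released from R1A so a rise in polarization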
CHT PAM – CHT positive allosteric modulators, primary screen, cell-based, membrane potential dye, choline EC20; High affinity choline transporter 1 (Homo sapiens), Q9GZV3; CHT-expressing cells; stronger effect = higher value; LV-AA mutant CHT in HEK293 cells; B-score at 10 µM; 0.49% of 310,000 active;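 active means initial fluorescence not abnormally high and integrated response B-score, plate-corrected, over 3 SD above library mean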
TMEM16A inh – TMEM16A chloride channel inhibitors, primary screen, cell-based, HTS; Anoctamin-1 (Mus musculus), Q8BHY3; HEK293 TMEM16A/YFP iodide influx fluorescence, ionomycin; normalized B-score (activity score, 25-100; higher = stronger inhibition) at 10 µM; 1.2% of 310,000 active;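 active means ratio plate-corrected score three or more library SD toward inhibition, starting fluorescence score within five deviations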;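 further: score derived from kinetic fluorescence span divided by baseline fluorescence per well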
ANO1 activ – TMEM16A chloride channel activators or potentiators, primary screen, cell-based, HTS. 0.3% of 340,000 active. AID 623877, 2012. B-score at 10 µM. HEK293 TMEM16A/YFP-H148Q/I152L, iodide quench fluorescence; stronger effect = lower value. Anoctamin-1 (Mus musculus), Q8BHY3;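 active means fluorescence-ratio B-score plate-corrected deviation score at least 3 library SD below zero, with starting fluorescence score within 5 deviations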;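 further: channel opened by trigger with iodide after compound preincubation; score built on the fluorescence ratio of max minus min over baseline; more negative score means more quench and so TMEM16A activation or potentiation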
PKA-R2B act – activators of PKA-R2B holoenzyme, primary screen, biochemical, fluorescence polarization, Cy5-IP20, human; cAMP-dependent protein kinase catalytic subunit beta (Homo sapiens) + cAMP-dependent …; PKA-R2B holoenzyme dissociation; R2B truncated from residue 108, S112A mutant; 0% DMSO only, 100% 113 µM cGMP; AID 504700, 2011; activation, % at 11.4 µM; 0.079% of 340,000 active;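 active means activation above a cutoff set at the mean over all compounds plus 3 SD, cut at about 18% in these data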;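 further: higher means more holoenzyme dissociation and a rise in polarization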
Target sequence (P31323 whole entry, looked up, other chains not shown, the tested form may be a part): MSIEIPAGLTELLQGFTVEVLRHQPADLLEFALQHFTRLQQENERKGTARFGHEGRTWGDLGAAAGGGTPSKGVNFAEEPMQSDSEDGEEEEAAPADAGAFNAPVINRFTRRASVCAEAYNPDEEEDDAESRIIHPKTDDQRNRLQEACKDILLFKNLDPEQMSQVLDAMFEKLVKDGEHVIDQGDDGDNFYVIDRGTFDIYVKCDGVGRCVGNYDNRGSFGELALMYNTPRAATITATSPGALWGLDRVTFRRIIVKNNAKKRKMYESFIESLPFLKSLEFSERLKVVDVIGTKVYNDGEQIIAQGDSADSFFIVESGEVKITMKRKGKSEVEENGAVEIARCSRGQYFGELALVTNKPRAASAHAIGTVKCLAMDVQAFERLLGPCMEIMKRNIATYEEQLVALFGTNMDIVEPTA
CHT block – inhibitors of human choline transporter CHT. High affinity choline transporter 1 (Homo sapiens), Q9GZV3. CHT-expressing cells, membrane potential dye, choline response; stronger effect = lower value. B-score at 10 µM. 0.86% of 310,000 active. AID 488975, 2010;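 active means B-score over 3 SD under the library average, and starting fluorescence ratio not unusually high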;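 further: choline stimulus applied at its EC90 after an EC20 pre-addition; B-score computed on integrated fluorescence ratio after choline addition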
Numbers without * were called inactive. This is a sample that favours compounds with a hit; in the whole collection about 2.5% have one here.

Screening CC(C)c1ccc(C2=C(O)c3ccccc3C(=O)C2=O)cc1 returned PKA-R1A activ 2.8, CHT PAM inactive, TMEM16A inh 25*, ANO1 activ inactive, PKA-R2B act 0.2 and CHT block inactive.
For COC(=O)CN1C(=O)COc2ccc(S(=O)(=O)NCc3ccccc3)cc21 the results were PKA-R1A activ -11.9, CHT PAM inactive, TMEM16A inh inactive, ANO1 activ inactive, PKA-R2B act -15.3 and CHT block inactive.
CCC1CCCCN1C(=O)c1sc2ncnc(N(CC)CC)c2c1C (centres undefined) was read as PKA-R1A activ -0.6, CHT PAM inactive, TMEM16A inh inactive, ANO1 activ inactive, PKA-R2B act -7.7 and CHT block inactive.
`Cc1c(N(C)C(=O)c2ccccc2F)c(=O)n(-c2ccccc2)n1C` gave PKA-R1A activ 2.2, CHT PAM inactive, TMEM16A inh inactive, ANO1 activ -6.53*, PKA-R2B act -3.4 and CHT block inactive.
COc1ccc(-c2csc(NC(=O)CSc3n[nH]c(C)n3)n2)cc1 was read as PKA-R1A activ -0.7, CHT PAM inactive, TMEM16A inh 25*, ANO1 activ inactive, PKA-R2B act -4.9 and CHT block inactive.
Cc1ccc(S(=O)(=O)Cn2nnnc2C(C(C)C)N2CCC(C(N)=O)CC2)cc1 (centres undefined) was read as PKA-R1A activ 1.2, CHT PAM inactive, TMEM16A inh inactive, ANO1 activ inactive, PKA-R2B act 1.4 and CHT block inactive.
S=C(NCc1ccco1)Nc1ccc(Cl)c(Cl)c1 was read as PKA-R1A activ -4.4, CHT PAM inactive, TMEM16A inh 25*, ANO1 activ inactive, PKA-R2B act 1.4 and CHT block inactive.
`CCc1cc(C(=O)N(CC)CC(=O)Nc2ccc(OC)cc2)sc1C` gave PKA-R1A activ -1.3, ANO1 activ inactive and PKA-R2B act -10.9.
Cc1cccc(N2CCN(CCCNC(=O)c3ccc(NC(=O)C4=CSCCO4)cc3)CC2C)c1 (centres undefined) was read as PKA-R1A activ -3.0, CHT PAM inactive, TMEM16A inh inactive, ANO1 activ inactive, PKA-R2B act 11.9 and CHT block inactive.
Screening COc1ccc(NC(=O)C/C(C)=N/NC(=O)c2ccco2)c([N+](=O)[O-])c1 returned PKA-R1A activ 4.1, CHT PAM inactive, TMEM16A inh inactive, ANO1 activ inactive, PKA-R2B act -10.0 and CHT block inactive.
Screening NS(=O)(=O)c1ccc(NC(=O)c2cc(Cl)ccc2Cl)cc1 returned PKA-R1A activ -3.1, CHT PAM inactive, TMEM16A inh inactive, ANO1 activ -5.48*, PKA-R2B act -4.1 and CHT block inactive.
`CCOC(=O)C1CCCN(c2nc(C)nc3c2oc2ccccc23)C1` (centres undefined) gave PKA-R1A activ -4.7, CHT PAM inactive, TMEM16A inh 25*, ANO1 activ inactive, PKA-R2B act 4.3 and CHT block inactive.
COc1ccc(-c2csc3ncnc(N4CCN(c5ccc(OC)cc5)CC4)c23)cc1 was read as PKA-R1A activ 2.2, CHT PAM inactive, TMEM16A inh inactive, ANO1 activ inactive, PKA-R2B act 9.3 and CHT block inactive.
CCOc1ccc(N(Cc2ccccc2F)C2=NC3CS(=O)(=O)CC3S2)cc1 (centres undefined) was read as PKA-R1A activ -0.3, CHT PAM inactive, TMEM16A inh inactive, ANO1 activ inactive, PKA-R2B act -3.0 and CHT block inactive.
For COn1c(C)c(C(C)=O)c2c3nonc3ccc21 the results were PKA-R1A activ 1.0, CHT PAM inactive, TMEM16A inh inactive, ANO1 activ inactive, PKA-R2B act -6.2 and CHT block inactive.
Screening COc1ccccc1C(=O)NNC(=S)NC(=O)c1cccs1 returned PKA-R1A activ 0.5, CHT PAM inactive, TMEM16A inh inactive, ANO1 activ inactive, PKA-R2B act 2.2 and CHT block inactive.
